Test results published in PubChem BioAssay (NCI).
About 79,000 compounds went through this panel and 15% of them were active in at least one assay; those are over-represented in the sample as a whole. Cut-off read from the data, not from the text of the source: active = growth inhibition above about 70%; inactive = the rest.

Columns and labels:
[1] = NCI Yeast Anticancer Drug Screen. Data for the rad50 strain (AID 155);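 note: 0% = growth of vehicle-only cultures of the same strain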; details: S. cerevisiae rad50 strain growth inhibition; at 50.0 µM; hits give high values
Method in brief: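 Yeast carrying a defined DNA repair defect were exposed to test compounds, and growth was compared with vehicle-treated controls to give percent inhibition.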

[2] = NCI Yeast Anticancer Drug Screen. Data for the mec2-1 strain (AID 157); details: S. cerevisiae mec2-1 strain, at 50.0 µM, hits give high values
Method in brief: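 Readout is yeast growth inhibition, normalised to vehicle-treated controls, in the mec2-1 strain exposed to compound.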

[3] = NCI Yeast Anticancer Drug Screen. Data for the sgs1 mgt1 strain (AID 161);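 note: 0% = growth of cultures given vehicle only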; details: S. cerevisiae sgs1 mgt1 strain, at 50.0 µM, hits give high values
Method in brief: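 Yeast cells carrying a defined DNA-repair defect were exposed to test compounds. Growth inhibition was measured relative to vehicle-treated controls.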

[4] = NCI Yeast Anticancer Drug Screen. Data for the cln2 rad14 strain (AID 165);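 note: 0% = growth equal to vehicle treated cultures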; details: S. cerevisiae cln2 rad14 strain, at 50.0 µM, hits give high values
Method in brief: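 Relative to vehicle controls, growth inhibition of compound-treated cln2 rad14 yeast was recorded.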

[5] = NCI Yeast Anticancer Drug Screen. Data for the bub3 strain (AID 167); details: S. cerevisiae bub3 mutant strain, at 50.0 µM, hits give high values
Method in brief: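 Compounds were applied to a genetically altered yeast strain carrying a cell-cycle control defect. Growth inhibition was scored against vehicle-treated controls.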

[6] = NCI Yeast Anticancer Drug Screen. Data for the mlh1 rad18 strain (AID 175); details: S. cerevisiae mlh1 rad18 strain growth inhibition; at 50.0 µM; hits give high values
Method in brief: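 Test agents were incubated with a yeast strain of defined genotype (DNA damage repair defect). Inhibition of growth was derived by comparison with vehicle-exposed cultures.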

Measured: growth inhibition

COc1ccc(/C=C/C(=O)c2ccc(Br)cc2)cc1
inactive: [1] -33.4% | [2] -67.5% | [3] -34.2% | [4] 2.75% | [5] -14.4% | [6] -44.3%

CCC(C)(C(=O)O)c1ccccc1 (stereo not given)
inactive: [1] 4.1% | [2] -5.85% | [3] -3.95% | [4] -15.1% | [5] -42.5% | [6] 15.7%

O=C1CC(O)C2C(=O)c3c(c(Cl)c4ccccc4c3O)C(=O)C2C1 (stereo not given)
inactive: [1] 12.1% | [2] 12.4% | [3] 10.2% | [4] 4.75% | [5] 3.85% | [6] 20.3%

COC(=O)C1C2C=CC(O2)C1C(=O)OC (stereo not given)
inactive: [1] -2.15% | [2] -1.75% | [3] -9.75% | [4] -51.6% | [5] 14.1% | [6] -7.45%

CC(=O)OC1CCC2(C)C3CCC4(C)C(C(C)CCCC(C)C)CCC4C3CC(=O)C23CC13 (stereo not given)
inactive: [1] 32% | [2] -3.85% | [3] 13.2% | [4] 6.9% | [5] -6.3% | [6] 17.9%

O=C(Cn1c(=O)oc2ccc(C(=O)c3ccccc3Cl)cc21)c1ccc([N+](=O)[O-])cc1
inactive: [1] -27.6% | [2] -28.3% | [3] 13% | [4] -8.45% | [5] -2.25% | [6] -2.65%

CC(=O)OC1C(C2COCO2)OCOC1C1COCO1 (stereo not given)
inactive: [1] -3.3% | [2] -7.15% | [3] 3.5% | [4] -16.6% | [5] -6.65% | [6] -18%

CSc1nc2ccc(N=Cc3ccccc3O)cc2s1
inactive: [1] -25.5% | [2] -8.25% | [3] -5.7% | [4] -12.6% | [5] 17.7% | [6] -13.4%

O=C(O)C(c1ccccc1)C(O)C1CCCCC1 (stereo not given)
inactive: [1] 0.8% | [2] -1.75% | [3] -1.15% | [4] -13.1% | [5] -8.1% | [6] 4.5%

C=CC/C=C/CCC
inactive: [1] 34.6% | [2] -2.7% | [3] -7.85% | [4] -21.8% | [5] -2.4% | [6] -9.7%

Cc1cccc[n+]1CCC(N)=O
inactive: [1] -6.55% | [2] -26.8% | [3] -1.85% | [4] 5.5% | [5] -15.8% | [6] -6.25%

O=C(NC(=O)c1ccccc1Cl)Nc1ccc(C(O)(C(F)(F)F)C(F)(F)F)cc1
inactive: [1] 53.8% | [2] 53.5% | [3] 58.4% | [4] 68.7% | [5] 34.3% | [6] 61.5%

CCC(C)C1CCCCC1 (stereo not given)
inactive: [1] -13% | [2] -15.9% | [3] -3.35% | [4] 3.85% | [5] -12.8% | [6] 0.75%

O=C(OCCNC(=O)N1CCOCC1)OCCNC(=O)N1CCOCC1
inactive: [1] -16.8% | [2] -2% | [3] -8.55% | [4] 40.6% | [5] -3.2% | [6] 11.3%

CC1=NN(C(=O)c2cccnc2)C(=O)C1N=Nc1ccc(S(=O)(=O)N=C(N)N)cc1 (stereo not given)
inactive: [1] 4.8% | [2] -14.6% | [3] -12.4% | [4] -6.5% | [5] 0% | [6] -21.9%

C/C=C(\C)C(=O)OCC1=CCC2CCC(O)N12 (stereo not given)
inactive: [1] 5.75% | [2] 0.05% | [3] 0.1% | [4] 6.05% | [5] 10.1% | [6] 8.55%

O=C/C=C/C=C/C=C/c1ccccc1
inactive: [1] 32.6% | [2] -6.15% | [3] 14.4% | [4] 13.7% | [5] -5.25% | [6] 27.6%

Cc1ccc(SCC(CF)OC(C)n2cnc3c(=O)[nH]c(N)nc32)cc1 (stereo not given)
inactive: [1] 9.8% | [2] 6.1% | [3] -27.4% | [4] 23.4% | [5] 7.55% | [6] -46.5%

COC1/C=C\OC2(C)Oc3c(C)c(O)c4c(O)c(c(CN(C)C)c(O)c4c3C2=O)NC(=O)/C(C)=C\C=C/C(C)C(O)C(C)C(O)C(C)C(OC(C)=O)C1C (stereo not given)
inactive: [1] 50.5% | [2] -3.1% | [3] -16.7% | [4] 28.2% | [5] -29.9% | [6] -6.45%

Cc1ccc(S(=O)(=O)n2cncc2CO)cc1
inactive: [1] -33.7% | [2] -26.8% | [3] -15.1% | [4] 7.55% | [5] 4.05% | [6] -10.7%
